From PubChem BioAssay (NCI)
Several values for one entry are separate records, joined by “and”; a condition that tells them apart may be missing. Equal entries are not always repeated. This is part of a sample that, as a whole, favours compounds with a hit. Of some 83,000 tested, about 20% had one in any assay.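 Percent growth is the endpoint: 0 to 100 indicates growth inhibition (40 means 60% inhibition), 0 means no net growth, and negative values indicate cell death.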 Unmarked numbers belong to inactive results. Activity calls are given as the source filed them. How the source made its calls: active means growth percent below 10; inactive means the rest.

Tested on: MDA-MB-468 breast
Assay: NCI-60 one-dose screen, 48 h (100 = growth as untreated, 0 = no growth, -100 = all killed)
Conditions: 10 µM unless noted

CCCCCN1C=C/C(=C\C(=O)N(C)c2ccccc2Br)c2ccccc21
growth: 71.2%

COc1cccc(-c2nc3sccn3c2-c2ccnc(NCCNS(=O)(=O)c3ccccc3)n2)c1
growth: 67.4%

O=C(Nc1cccc(-n2ccc3c(NC(=O)c4ccccc4)nccc32)c1)c1ccc(Cl)c(Cl)c1
growth: -94.1% (active)

CCCCCCC(C)N(CC(C)(C)O)C(=O)c1ccc([N+](=O)[O-])cc1 (stereo not given)
growth: 96.1%

OCCCCCCNc1ncnc2cc(Cl)ccc12
growth: 74.1%

CCCCC(CCCCCC(CCCC)NCc1ccc2c(c1)OCO2)NCc1ccc2c(c1)OCO2 (stereo not given)
growth: -90.7% (active)

CCOC(=O)c1nnn(C(Cc2ccccc2Cl)C(=O)OCC)c1C (stereo not given)
growth: 110%

Cc1onc(-c2ccccc2Cl)c1C(=O)Cl
growth: 104%

COC(=O)C1NC(=S)N(c2ccc(Cl)cc2)C1/C=C/c1ccccc1 (stereo not given)
growth: 108%

C=C(C)[C@@H]1CC[C@]2(C(=O)NCCCN)CC[C@]3(C)[C@H](CC[C@@H]4[C@@]5(C)CC[C@H](O)C(C)(C)[C@@H]5CC[C@]43C)[C@@H]12
growth: -19.9% [100 µM] (active)

O=C(C[Si](CC(=O)c1cccc(C(F)(F)F)c1)CC(=O)c1cccc(C(F)(F)F)c1)c1cccc(C(F)(F)F)c1
growth: 91%

O=C(N/N=C/c1c(Cl)cccc1Cl)c1ccc(C(F)(F)F)nc1Nc1cccc(C(F)(F)F)c1
growth: 11.9%

CCOc1cc2c(Cl)ncnc2c(OCC)c1OCC
growth: -51.3% (active)

O=Cc1c(O)c2ccccc2[nH]c1=O
growth: 94.5%

C[N+]1(CC2CO2)CCCCCC1 (stereo not given)
growth: 103%

COc1ccc(C2=CC(c3ccc(Oc4ccnc5cc(Cl)ccc45)c(OC)c3)c3c(nc(OC)[nH]c3=O)N2)cc1 (stereo not given)
growth: 61.4%

C=C(C)[C@@H]1CC[C@]2(N=C=O)CC[C@]3(C)[C@H](CC[C@@H]4[C@@]5(C)Cc6c([nH]c7ccccc67)C(C)(C)[C@@H]5CC[C@]43C)[C@@H]12
growth: 92.5%

O=C(O)CC1=CCCCC1
growth: 102%

CC(=O)c1nn(-c2ccccc2)/c(=N/N=Cc2cn(-c3ccccc3)nc2-c2cc3ccccc3oc2=O)s1
growth: 103%

NC(N)=N/N=C(/c1ccccc1)c1ccc(F)cc1
growth: 14.9%

O/N=C1\c2ccccc2-c2ccc(Br)cc21
growth: 108%

COc1ccc(-c2cnc3c(-c4cccc5cnccc45)cnn3c2)cc1
growth: 47.9%

c1ccc(NCc2ccc3c(c2)OCO3)cc1
growth: 104% and 97.7%

O=C(Nc1cc(Cl)ccc1O)c1cccc(Nc2ccnc(C(F)(F)F)c2)c1
growth: 16%

O=C(/C(Br)=C/c1ccccc1)c1ccccc1
growth: -31.9% (active)
